This excerpt belongs to a sample that is enriched for hits.
AmpC detergent: blocks E. coli AmpC beta-lactamase in detergent assay; Potency, µM (titrated, usually from 114 µM), usual class: inhibitors; AID 485294; hit rate 0.041% among 370,000; P00811; AmpC hydrolysis of nitrocefin, absorbance 480 nm, 0.01% Triton; also: nearly all actives have a fitted effect of over 25% in size
Target sequence (P00811 whole entry, looked up): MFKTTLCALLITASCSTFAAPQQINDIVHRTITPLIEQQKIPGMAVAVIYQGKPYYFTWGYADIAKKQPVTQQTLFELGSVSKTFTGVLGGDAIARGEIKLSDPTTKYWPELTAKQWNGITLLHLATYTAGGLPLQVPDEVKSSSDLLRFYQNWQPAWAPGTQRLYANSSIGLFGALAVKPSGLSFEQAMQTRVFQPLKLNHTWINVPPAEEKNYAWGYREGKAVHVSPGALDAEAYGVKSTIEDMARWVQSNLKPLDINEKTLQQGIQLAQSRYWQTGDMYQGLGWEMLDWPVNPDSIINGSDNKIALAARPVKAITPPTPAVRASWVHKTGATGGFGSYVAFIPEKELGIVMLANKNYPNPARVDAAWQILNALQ
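20 mM phosphate pH 7.0 + 0.01% (detergent screen) or 0.0001% Triton X-100; 5.3 nM AmpC reagent; cpd preinc 15 min RT; nitrocefin (800 uM stock) to start; A480 q20 s × 4 min; Activity was normalised to no-enzyme and no-compound control wells.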
Shiga toxin inh: blocks Shiga toxin action in Vero cells | Vero cells, Shiga toxin protein synthesis inhibition reporter | inhibition, % at 38.7 µM | hit rate 9.2% among 290,000 | AID 2315; in the data active = inhibition mostly above about 28%, no sharp cut-off; inactive = mostly below about 43%
AMA1 RON2 block: AMA1-RON2 (P. falciparum) interaction inhibition; AlphaScreen AMA1-biotinylated RON2 peptide binding; Potency, µM (top dose mostly 58.2 µM), actives largely listed as inhibitors; hit rate 0.2% among 360,000; AID 720542; also: nearly all actives have a fitted effect of over 45% in size
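AMA1 (3D7) with his tag at 25 nM final met compounds first, then biotinylated RON2 peptide at 25 nM; detection used donor plus acceptor beads, 10 µg/mL apiece, read by AlphaScreen after 30 min at room temperature.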
SARS PLP yeast: inhibitors of SARS-CoV papain-like protease in yeast; Potency, µM (doses to about 32.9 µM), usual class: activators; S. cerevisiae expressing SARS-CoV PLpro, growth rescue; hit rate 0.19% among 330,000; calls by dose curve; also: nearly all actives have a fitted effect of over 55% in size
Cycloheximide cs: affects cycloheximide protein synthesis inhibition readout, counter-screen. max response, %. cell reporter, cycloheximide protein synthesis inhibition counterscreen. hit rate 12% among 300,000. AID 2314; in the data active = max response mostly above about 13%, no sharp cut-off; inactive = mostly below about 14%; also: read at 38.3 µM for the half of the compounds with a filed dose
AmpC inh no detg: AmpC beta-lactamase inhibition without detergent; AmpC nitrocefin hydrolysis, absorbance 480 nm, 0.0001% Triton; P00811; hit rate 0.52% among 330,000; Potency, µM (highest dose often 57.1 µM), usual class: inhibitors; AID 485341; also: nearly all actives have a fitted effect of over 20% in size
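20 mM phosphate pH 7.0 + 0.01% (detergent screen) or 0.0001% Triton X-100; 5.3 nM AmpC reagent; cpd preinc 15 min RT; nitrocefin (800 uM stock) to start; A480 q20 s × 4 min; Activity was normalised to no-enzyme and no-compound control wells.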
Large screens that a line does not name were inactive. Unless noted, calls follow the shape of the dose curve; as a rule, active = well fitted curve in the direction sought with a large enough effect; inconclusive = small, poorly fitted or top-dose-only effect, or another doubt; inactive = no such curve, though single readings can be large; an effect the other way counts as inactive or inconclusive.

CC1Cc2nc(SCC(=O)NC3CCCCC3)n(C)c(=O)c2S1 (stereo not given)	none
Cn1c(=O)[nH]c(=O)c2c1nc1n2CCN1Cc1ccccc1	none
O=C(c1ccncc1)N1N=C(c2ccc(Cl)cc2)CC1c1ccccc1O (stereo not given)	Shiga toxin inh 116, Cycloheximide cs 45
COc1ccccc1OCc1ccc(C(=O)NC(C)(C)C)o1	Cycloheximide cs 12
O=C(CSc1ccc(-c2ccco2)nn1)c1ccccc1	Shiga toxin inh 31.6, Cycloheximide cs 23.5
COc1ccc(Br)c(C(=O)Nc2nc3ccccc3[nH]2)c1	Shiga toxin inh 68.5, Cycloheximide cs 53.7
O=C1c2ccccc2C(=O)N1CCc1c[nH]c2ccc(O)cc12	Cycloheximide cs 34
O=C(C1=C(O)C(=O)N(c2ncccn2)C1c1ccc(Cl)cc1)c1ccco1 (stereo not given)	none
c1ccc(NCc2nc(-c3ccccc3)no2)cc1	Shiga toxin inh 155.2, Cycloheximide cs 55.7
CN(C)c1ccc(/C=N/NC(=O)c2ccc3c(c2)OCCO3)cc1	Shiga toxin inh 48, Cycloheximide cs 34
O=C(CSc1ccc(-c2ccccc2)nn1)N1CCCCC1	Shiga toxin inh 71.6, Cycloheximide cs 30.9
c1ccc(Oc2ncnc3oc(-c4ccccc4)cc23)cc1	none
O=C(NCc1ccc(Cl)cc1)c1ccc(N2CCCC2=O)cc1	none
COc1ccc(/C=N/NC(=O)CCC(=O)Nc2ccccc2)cc1OC	AmpC detergent inconclusive
COc1cccc(/C=N/NC(=S)NCCc2ccccc2)c1OC	none
Cc1cccc(CSc2cccc3cccnc23)c1	Shiga toxin inh 152.4, Cycloheximide cs 60.5
C/C(=N\NC(=O)c1nn(C)cc1Br)c1ccc(NC(=O)c2ccncc2)cc1	AmpC detergent inconclusive, Shiga toxin inh 105, Cycloheximide cs 59
O=C(Nc1ccccc1)c1ccc(-c2ccccc2Cl)o1	AmpC detergent inconclusive, Cycloheximide cs 38
COc1ccc(NC(=O)c2ccc3ccccc3c2)cc1	Cycloheximide cs 37 (no result: Shiga toxin inh)
Brc1c(CSc2nc3ccccc3o2)nc2ncccn12	AmpC detergent inconclusive, Cycloheximide cs 40
COc1ccc(NC(=O)CCl)cn1	none (no result: AMA1 RON2 block)
COc1ccc(NC(=O)CN2CCC(C(N)=O)CC2)cc1	none
COc1ccccc1Cn1nc(C(=O)O)c2ccccc2c1=O	Shiga toxin inh 43, Cycloheximide cs 20
CCOc1ccc2cc(C#N)c(SCC(=O)N3CCC(C)CC3)nc2c1	none
O=c1[nH]c(N/N=C/c2cc3c(cc2[N+](=O)[O-])OCO3)nc2ccccc12	none
CC12COC3(C(=O)Nc4ccccc4)CC1CCC32C (stereo not given)	none
CN1CCN(C2CC(=O)N(c3ccc4c(c3)OCCO4)C2=O)CC1 (stereo not given)	Cycloheximide cs 34.4
Cc1ccccc1-c1nc2cc(Cl)ccc2o1	SARS PLP yeast inconclusive, Cycloheximide cs 38
CC(=O)c1ccc(OCc2cc(C(=O)N(C)Cc3nc4c(C)cccc4[nH]3)no2)cc1	AmpC detergent inconclusive
O=C(O)C1=C[C@@H](C2CCCCC2)C[C@@H](OCc2ccc(CO)cc2)O1	none
Cc1csc(=Nc2ccccc2)n1CCCN1CCCC1=O	none
COc1ccc(-c2nnc(-c3ccccc3O)o2)cc1	Shiga toxin inh 63, Cycloheximide cs 45
N#CCc1nc(CSc2nc3ccccc3o2)cs1	AmpC detergent inconclusive, Shiga toxin inh 70
CC1(C)Cc2c(C#N)c(SCCC#N)nc(N3CCOCC3)c2CO1	none
COc1ccccc1NC(=S)N1CCN(c2nc(-c3ccccc3)cs2)CC1	none
Cc1cccc(S(=O)(=O)Nc2cccc(-c3cn4ccsc4n3)c2)c1	none
Cc1cc(C(=O)COc2ncnc3sccc23)c(C)n1C	Shiga toxin inh 134, Cycloheximide cs 31
COc1ccc2c(c1)c1c(c(=O)n(Cc3ccccc3)c(=O)n1CC(=O)NCc1ccccc1)n2C	none (no result: Shiga toxin inh, AMA1 RON2 block, SARS PLP yeast, Cycloheximide cs, AmpC inh no detg)
COc1cc(-c2n[nH]c(=S)n2-c2ccc(C)cc2)cc(OC)c1OC	Cycloheximide cs 17
O=C(CCCOc1ccc(Cl)cc1)N1CCOCC1	Shiga toxin inh 30
Cn1c(=O)c2c(nc(NCCO)n2CCCc2ccccc2)n(C)c1=O	none
CC(=O)Nc1nonc1-c1nnc(SCc2ccc(C)cc2)n1C	none (no result: Shiga toxin inh, AMA1 RON2 block, SARS PLP yeast, Cycloheximide cs, AmpC inh no detg)
CC12COC3(C(=O)NCCc4ccccc4)CC1CCC32C (stereo not given)	Shiga toxin inh 56, Cycloheximide cs 50
COc1ccc(Nc2ncnc3ccccc23)cc1	Shiga toxin inh 71, Cycloheximide cs 30
Cc1ccc(S(=O)(=O)/N=C2\SC(CC(=O)Nc3ccc(F)cc3)C(=O)N2c2ccccc2)cc1 (stereo not given)	none
CCC1CCc2sc(C(=O)NCc3ccccn3)cc2C1 (stereo not given)	Shiga toxin inh 61, Cycloheximide cs 37
CCOC(=O)c1[nH]cnc1C(=O)Nc1ccccc1	none
COCC1CCN(Cc2nc(-c3ccc4c(c3)OCO4)no2)C1 (stereo not given)	Shiga toxin inh 67.2, Cycloheximide cs 38.6
COc1ccc(Cl)cc1NC(=O)CN1c2ccccc2CC1C (stereo not given)	none
O=Cc1cc(N=Nc2ccccc2Cl)ccc1O	AMA1 RON2 block inconclusive, Cycloheximide cs 34
Cc1cc(C)cc(N2C(=O)NC(=O)/C(=C\C=C\c3ccco3)C2=O)c1	Shiga toxin inh 48.7
COc1cccc(/C=N/Nc2nc(Nc3ccc([N+](=O)[O-])cc3)nc(N3CCCC3)n2)c1O	SARS PLP yeast inconclusive
COc1cc(C)ccc1OCCCON1C(=O)CCC1=O	Shiga toxin inh 20
COC(=O)C1=C(C)N(Cc2ccccc2)C(=S)N[C@H]1c1ccc(Br)cc1	none
c1ccc2[nH]c(SCc3ccc(-c4nnco4)cc3)nc2c1	Shiga toxin inh 89.1, Cycloheximide cs 17.7
Cc1cc(C(=O)Cn2nnc3ccccc3c2=O)c(C)n1-c1ccccc1F	Cycloheximide cs 46
O=[N+]([O-])c1cccc(S(=O)(=O)NCCOc2cccc3cccnc23)c1	SARS PLP yeast inconclusive
Cc1cccc(NC(=O)/C(C#N)=C\c2cn(CC(=O)O)c3ccccc23)c1	none
COc1ccc(C(=O)NC(C)CCc2ccccc2)c(O)c1 (stereo not given)	Shiga toxin inh 68, Cycloheximide cs 30
CCCNC(=O)N(C)C[C@@H]1Oc2ncc(-c3ccncc3)cc2C(=O)N([C@H](C)CO)C[C@@H]1C	none (no result: AmpC detergent, Shiga toxin inh, SARS PLP yeast, Cycloheximide cs, AmpC inh no detg)
COc1cc(C)ccc1OCCCCOc1ccccc1C(C)=O	none
N#C/C(=C/c1cc(Cl)c(O)c(Cl)c1)C(=O)N1CCCCC1	AmpC detergent inconclusive
Cc1ccc(NC(=O)CCc2c(C)nn(-c3ccc(N4CCOCC4)nn3)c2C)cc1	Cycloheximide cs 23

Source: PubChem (National Center for Advancing Translational Sciences (NCATS))
